As usually defined, the inhibition is the drop in the measured response relative to a control, in per cent.

The whole screen tested about 340,000 compounds, of which about 3,400 (1%) were called active. Many of the other results were omitted from the sample, so actives are more common in it than they were. Values without a mark were called inactive.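 Rule for the calls: active = inhibition above the mean over all tested compounds plus 3 SD (cut at about 4.2% in these data); inactive = the rest.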

Nuclear receptor subfamily 0 group B member 1 (Homo sapiens), sequence (P51843 207-470 limits assumed): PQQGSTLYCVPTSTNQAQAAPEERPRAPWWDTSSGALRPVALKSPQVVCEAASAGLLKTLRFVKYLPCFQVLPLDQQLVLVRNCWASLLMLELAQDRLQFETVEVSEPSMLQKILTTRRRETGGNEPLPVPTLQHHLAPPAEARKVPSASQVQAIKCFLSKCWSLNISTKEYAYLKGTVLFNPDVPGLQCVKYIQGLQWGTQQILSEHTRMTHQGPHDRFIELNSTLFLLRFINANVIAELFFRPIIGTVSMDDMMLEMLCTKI

The assay concerns the target Nuclear receptor subfamily 0 group B member 1 (Homo sapiens) (UniProt P51843). The assay is described as follows: relief of DAX1 transcriptional repression – cell-based, HEK293, Gal4-DAX1, luciferase luminescence, primary screen (AID 504766).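 Note: 0% = DAX1-transfected cells with DMSO and 100% = empty-vector control cells with DMSO; inhibition shows as a rise in luminescence from relieved DAX1 repression.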 As to conditions: HEK293 Gal4-DAX1 luciferase reporter, at 6.75 µM, active compounds read high. (In a reporter assay the amount or activity of a reporter protein is the signal.)
Turning to `CN1CCN(c2nc(Nc3ccc(O)cc3)nc3ccccc23)CC1`, the inhibition is 0.71%.

Turning to `COc1ccc(C(=O)NC2=NCCS2)c(OC)c1`, the inhibition is 0.9%.

For the compound `CSc1ncnc2c1ncn2CCCNCc1ccco1`, the inhibition is 0.14%.

For the compound `COc1ccccc1-c1n[nH]nc1C1=CC(=O)CC(C)(C)C1`, the inhibition is 1.58%.

Take `COc1cc(OC)c(C(=O)NC2CC(C)(C)NC(C)(C)C2)cc1OC`: the inhibition is 0.81%.

Consider `O=[N+]([O-])c1cccc(/C=N/Nc2ncc(Br)cn2)c1`, for which the inhibition is 3.56%.

Turning to `CCCN(C(=O)CSc1nnnn1C)c1c(N)n(Cc2ccccc2)c(=O)[nH]c1=O`, the inhibition is 5.42% (active).

`CC(C)(C)NC(=O)NCc1ccco1`: the inhibition was 4.44% (active).

Turning to `NC1=CC(=O)C(=O)c2cccnc21`, the inhibition was -3.86%.

Consider `C[C@@H]1Cn2cnc(C(=O)Nc3ccc(CNC(=O)OC(C)(C)C)cc3)c2C(=O)N1`, for which the inhibition is -0.54%.

In the case of `COC(=O)/C=C/C(=O)NCc1ccco1`, the inhibition is 1.74%.

`C[C@H](CO)N1C[C@H](C)[C@@H](CN(C)S(=O)(=O)c2ccc(F)cc2)OCc2cnnn2CCCC1=O`: the inhibition was 0.91%.

Turning to `Cc1ccc(CN(C)C[C@@H]2OCc3cnnn3CCCC(=O)N([C@@H](C)CO)C[C@H]2C)cc1`, the inhibition was 0.34%.

In the case of `O=C(c1cccc(F)c1)N1CCC(O)(c2cccnc2)CC1`, the inhibition is 1.7%.

On to `COc1ccc(NC(=O)N(C)C[C@@H]2OCc3cn(nn3)CCCC(=O)N([C@H](C)CO)C[C@H]2C)c(OC)c1`, for which the inhibition is -0.22%.

With `CCOC(=O)c1cn[nH]c1NC(=S)Nc1ccccc1`, the inhibition was 6.19% (active).

With `Cc1ccccc1C#CC1=CC(=O)CC(C)(C)C1`, the inhibition is -0.14%.

`NC(=O)C1(Nc2ccc(-c3ccccc3)cc2)CCCC1`: the inhibition was 0.6%.

In the case of `Cc1cc2[nH]ncc2cc1NC(=S)NC(=O)c1ccccc1`, the inhibition was 5.71% (active).

With `CC1(C)CC(=O)C=C(c2ccccc2CO)C1=O`, the inhibition was 0.81%.

Turning to `CCCOC(=O)Cc1c(O)c2ccccc2[nH]c1=O`, the inhibition was -0.26%.

Regarding `CC(Sc1ncnc2c1cnn2-c1ccccc1)C(=O)Nc1ccc(N2CCOCC2)cc1` (centres undefined), the inhibition is -0.48%.

`O=S(=O)(c1ccc(NC(=S)NN=C(C2CC2)C2CC2)cc1)N1CCOCC1`: the inhibition is -0.03%.

Take `c1cc(-n2cnnn2)ccc1NC1=NCCC1`: the inhibition is 5.97% (active).

`COc1cccc(OC)c1C(=O)NC(=S)Nc1ccc(N2CCOCC2)c(Cl)c1`: the inhibition is 0.83%.

Turning to `COc1ccc(-c2noc(CCCC(=O)NC3CCCC3)n2)cc1OC`, the inhibition is 0.14%.

Regarding `O=Cc1cn(CCOc2ccc(F)cc2)c2ccccc12`, the inhibition was -0.3%.

As to `CC(=O)c1ccc(OCC(=O)N(C)C2CCS(=O)(=O)C2)cc1` (centres undefined), the inhibition was -0.31%.

With `O=C(NCc1ccc(F)cc1)C1CCC(CNc2c(N3CCOCC3)c(=O)c2=O)CC1` (centres undefined), the inhibition was 5.78% (active).

For `CN1CCN(/N=C/c2ccc(-c3ccc([N+](=O)[O-])cc3)o2)CC1`, the inhibition was 4.57% (active).

With `COc1ccc(Cn2c(=O)cc(C)[nH]c2=S)cc1`, the inhibition was 4.43% (active).

For `COc1ccc(C(=O)NC2CC(C)(C)NC(C)(C)C2)cc1OC`, the inhibition was 0.53%.

Turning to `CC(C)CC1C(=O)N(Cc2cn(Cc3ccco3)nn2)CCS(=O)(=O)N1Cc1ccc(-c2ccc(Cl)c(Cl)c2)cc1` (centres undefined), the inhibition was -1.34%.

In the case of `CCOC(=O)C1C(c2ccc(OC)c(OC)c2)c2c([nH][nH]c2=O)CC1(C)O` (centres undefined), the inhibition is 0.5%.

Consider `Cc1ccc(S(=O)(=O)NN=C2CC(C)(C)CC(=O)C2(C)C)cc1`, for which the inhibition was 1.47%.

Turning to `CN1CCN(/N=C/c2ccc(C#N)cc2)CC1`, the inhibition is 2.94%.

Take `CC1CC(=NNC(=O)C2COc3ccccc3O2)CC(C)(C)C1` (centres undefined): the inhibition is 0.05%.

`COc1ccc(NC(=O)NCc2ccc3c(c2)OCO3)c(OC)c1`: the inhibition was 0.03%.

On to `CC(C)(CNC(=O)c1cc(=O)[nH]c2ccccc12)N1CCOCC1`, for which the inhibition is -0.11%.

In the case of `COC(=O)C[C@H]1C[C@@H]2c3cc(NC(=O)Nc4ccccc4)ccc3O[C@@H]2[C@@H](CO)O1`, the inhibition was 2.2%.

Consider `O=[N+]([O-])c1ccc(C=NN=Cc2ccc([N+](=O)[O-])cc2)cc1`, for which the inhibition was 0.89%.

Take `O=S1(=O)CCN(Cc2ccccc2)CC1`: the inhibition is -0.64%.

Take `Cc1cc(C)n(-c2nc(O)cc(=O)[nH]2)n1`: the inhibition was 4.76% (active).

Turning to `COc1ccc(/C=C2\SC(=N)N(c3ccc(F)cc3)C2=O)cc1`, the inhibition is -0.7%.

Consider `COCC(=O)N(C)C[C@H]1Oc2cc(Br)ccc2S(=O)(=O)N([C@H](C)CO)C[C@H]1C`, for which the inhibition is 1.77%.

`Cc1csc(SCC(=O)Nc2ccc(C)c(S(=O)(=O)N(C)C)c2)n1`: the inhibition is 0.09%.

Take `O=C(CNC(=O)N1CC(=O)Nc2ccccc21)Nc1ccc(Br)cc1F`: the inhibition is 0.45%.

For the compound `CCc1ccccc1NC(=O)CN(c1ccc(OC)cc1OC)S(=O)(=O)c1ccccc1[N+](=O)[O-]`, the inhibition is 5.44% (active).

As to `Cc1cccc(S(=O)(=O)N(C)C[C@@H]2OCc3cnnn3CCCC(=O)N([C@H](C)CO)C[C@@H]2C)c1`, the inhibition is -0.51%.

As to `Cc1csc(NC(=O)CN2CCCCCC2)n1`, the inhibition is 1.37%.

For `O=C(COC(=O)c1ccc(S(=O)(=O)Nc2ccccc2)cc1)NCC1CCCO1` (centres undefined), the inhibition was -0.38%.

For `Cc1ccc([C@H]2C[C@H](O)[C@@H](n3cc(COC(=O)c4ccccc4)nn3)CN2CC2CCCCC2)cc1`, the inhibition is 2.07%.

With `C#CCN(C[C@@H]1[C@@H](OC(=O)NC2CC2)[C@@H](OC(=O)NC2CC2)Cn2c(=O)ccc(=O)n21)S(=O)(=O)c1ccc(C)cc1`, the inhibition is -0.06%.

With `N#Cc1c(NC(=O)C2CC(Cl)=CCC2C(=O)O)sc2c1CCCCC2` (centres undefined), the inhibition was -0.39%.

With `COc1ccc(NC(=O)C2COc3ccccc3O2)cc1` (centres undefined), the inhibition is 5.29% (active).

For the compound `COc1ccc(CN2C[C@H]3CON(C)[C@H]3C[C@H]2c2ccc(-c3cccc(F)c3)cc2)cc1`, the inhibition was 1.13%.

For `Cc1nnc(SCC(=O)NC(=O)NC2CCCC2)n1N`, the inhibition was -0.17%.

With `CCc1cc(-c2nnn(CCC3COCCO3)c2CC)ccc1-c1cn(Cc2ccc3ccccc3c2)nn1` (centres undefined), the inhibition is -3.79%.

In the case of `COc1cc(-c2nnc(NC(=O)CS(=O)(=O)c3ccc(Cl)cc3)o2)cc(OC)c1OC`, the inhibition is 0.2%.

The values are drawn from PubChem BioAssay AID504766 (The Scripps Research Institute Molecular Screening Center, 2011).
